M1 PAM: human M1 muscarinic receptor positive allosteric modulators, primary screen, CHO-K1 cells, Fluo-8 calcium fluorescence, 1536-well; 360,000 tested, 0.088% active; Muscarinic acetylcholine receptor M1 (Homo sapiens), P11229; activation, % at 3 µM; AID 588819, 2011; CHO-K1 hM1, ACh EC20; 0% = ACh EC20, 100% = maximal ACh; in the data active = activation above about 19%, passing the limit was not always enough
Target sequence (P11229 whole entry, looked up): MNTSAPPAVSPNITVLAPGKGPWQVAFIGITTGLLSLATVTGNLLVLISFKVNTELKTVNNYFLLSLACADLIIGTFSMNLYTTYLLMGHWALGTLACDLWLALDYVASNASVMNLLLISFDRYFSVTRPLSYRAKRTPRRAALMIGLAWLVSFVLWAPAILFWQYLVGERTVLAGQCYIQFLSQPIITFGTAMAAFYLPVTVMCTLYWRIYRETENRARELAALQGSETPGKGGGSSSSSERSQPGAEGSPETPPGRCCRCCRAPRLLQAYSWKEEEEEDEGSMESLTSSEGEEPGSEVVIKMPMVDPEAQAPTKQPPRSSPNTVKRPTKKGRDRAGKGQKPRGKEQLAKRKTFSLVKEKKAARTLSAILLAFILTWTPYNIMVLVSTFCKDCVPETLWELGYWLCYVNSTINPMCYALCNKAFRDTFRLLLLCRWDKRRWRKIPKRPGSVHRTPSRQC
CHO-K1 Ca antag: counter-screen for M1 antagonists: effect in parental CHO-K1 cells | ATP-induced calcium, Fluo-8 fluorescence | inhibition, % at 3 µM | 360,000 tested, 0.6% active | AID 602250;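 active = inhibition above a per-plate cutoff, the plate's mean sample inhibition plus 3 SD, cut at about 24% in these data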;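 also: 0% = DMSO plus EC80 ATP and 100% = DMSO alone without ATP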
M1 antag: human M1 muscarinic receptor antagonists, primary screen, CHO-K1 cells, Fluo-8 calcium fluorescence, 1536-well | Muscarinic acetylcholine receptor M1 (Homo sapiens), P11229 | CHO-K1 hM1, ACh EC80 antagonist | inhibition, % at 3 µM | 360,000 tested, 1.3% active;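 active = percent inhibition above its own plate's cutoff, namely the mean of that plate's compound wells plus 3 SD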;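 also: peak over basal fluorescence ratio during 140 s after agonist addition; 0% = ACh EC80 plus DMSO and 100% = DMSO alone without agonist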
M1 ag: human M1 muscarinic receptor agonists, primary screen, Fluo-8 calcium fluorescence, CHO-K1 cells, HTS. CHO-K1 hM1, agonist mode; 0% DMSO, 100% acetylcholine EC100. 360,000 tested, 0.33% active. AID 588814, 2011. activation, % at 3 µM;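 active = activation above the run's mean compound activation plus 3 SD, cut at about 16% in these data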;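 also: peak over basal fluorescence ratio within a 140 s kinetic read after compound addition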
M1 ag parental: counter-screen for M1 agonists: effect in parental CHO-K1 cells. AID 602248, 2012. 360,000 tested, 0.48% active. Fluo-8 calcium fluorescence; scaled to maximal ATP response, vehicle zero. activation, % at 3 µM; in the data active = activation above about 15%;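 also: untransfected CHO-K1 host cells lacking M1 receptor as counterscreen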
CHO-K1 Ca PAM: nonselective calcium activators in parental CHO-K1 cells, primary screen, counter-screen for M1 PAM project, cell-based, Fluo-8 calcium fluorescence, full deck, 1536-well | ATP EC20; 0% at ATP EC20, 100% at ATP max | activation, % at 3 µM | 360,000 tested, 0.02% active;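 active = activation above the run cutoff, the mean activation of all test compounds plus 3 SD, cut at about 40% in these data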;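 also: peak over basal fluorescence ratio in a 140 s read after ATP addition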
An asterisk follows results filed as active; . = no result given. Only some compounds are listed: those with a hit (about 2.4% of all), similar ones and a draw of the others.

SMILES	M1 PAM	CHO-K1 Ca antag	M1 antag	M1 ag	M1 ag parental	CHO-K1 Ca PAM
CCC(O)c1c(-c2ccccc2)nn(C)c1Cl (stereo not given)	7.2	3.2	-8.7	-5.8	-0.3	4.9
COc1ccc(-c2cnc3c(NC(C)=O)cc(-c4cc(F)ccc4OC)cn23)cc1OC	21.8	-6.4	0.8	17.1*	2.9	-2.0
O=C(Nc1ccccc1)Nc1nnc([C@H]2C[C@H](O)[C@@H](CO)O2)s1	1.4	26.3*	-2.6	-2.8	-0.2	4.5
O=C(C[n+]1ccccc1)c1ccc(NC(=O)c2ccccc2)cc1	1.8	-16.7	2.4	-9.3	0.3	23.1
O=[N+]([O-])c1cc(S(=O)(=O)NCCN2CCOCC2)ccc1Sc1nnnn1-c1ccccc1	-26.5	-2.1	61.9*	-12.6	3.4	22.7
COc1cccc(NC2=NCCCCC2)c1	6.5	-10.9	-9.2	-11.1	2.0	10.4
CCOC(=O)[C@H]1[C@H]2COc3cc(OC)ccc3[C@@H]2N2C(=O)N(c3cccc(F)c3)C(=O)[C@@]12C	1.0	-5.7	2.8	-8.6	-0.5	7.4
S=c1[nH]nc(COc2ccccc2)n1Cc1ccccc1	-6.4	-0.7	-0.1	-6.8	4.7	16.7
COc1cc(OC)cc(C(=O)N[C@H](C(=O)Nc2c(C)n(C)n(-c3ccccc3)c2=O)C(C)C)c1	3.2	-5.1	-8.9	-5.1	-0.6	-3.0
CC(=O)NC(=S)Nc1ccc(NC(=S)NC(=O)/C=C/c2ccco2)cc1	15.5	-11.2	-6.8	25.1*	11.5	37.7
COc1ccccc1/C=N\NC(=O)c1ccc(COc2ccc(C)c(C)c2)o1	5.8	-1.7	-4.0	-0.7	0.7	-6.5
Cn1c(-c2ccccc2)c(Sc2ccccc2)c2cc(-c3ccc4[nH]ccc4c3)ccc21	.	-13.8	.	.	0.9	-7.3
CCOC1=C2[C@@H](CN(S(=O)(=O)c3ccc(C)cc3)[C@H]2c2ccc(CC)cc2)[C@H]2C(=O)N(c3ccccc3)C(=O)[C@H]2C1	-3.4	3.0	-3.2	-5.1	-0.1	4.4
CC(C)CC(C(=O)Oc1ccc2c3c(c(=O)oc2c1)CCC3)N1C(=O)c2ccccc2C1=O (stereo not given)	5.5	-7.5	-12.3	-0.6	0.2	12.0
C#Cc1ccc(CN2CCC(Oc3ccc(C(=O)NCc4ccccn4)cc3)CC2)cc1	-24.3	11.7	78.3*	-6.2	1.6	-1.7
O=C(/C=C/c1ccc(Cl)c([N+](=O)[O-])c1)Nc1cccc(NC(=O)c2ccco2)c1	-22.7	28.0*	33.8*	-3.5	6.8	-13.8
c1ccc(-c2ccc(OCCCNC3CCCC3)cc2)cc1	-29.4	13.7	36.3*	0.0	13.8	-6.8
Cc1ccc(C(=O)N2CCC(C(=O)c3ccc(F)cc3)CC2)cc1	2.6	-1.5	0.8	-1.6	1.5	-7.8
COc1ccccc1C1CCN(Cc2cccc([N+](=O)[O-])c2)CC1	-22.3	-0.8	35.3*	-8.3	0.0	-16.3
COc1ccc2c(c1)-c1c(sn(-c3ccc(OC)c(OC)c3)c1=S)C(C)(C)N2	-17.4	-9.6	27.1*	-5.5	-0.2	18.5
CCCc1c(O)nc(SCCN(CCC)CCC)[nH]c1=O	-0.6	27.0*	8.5	-5.8	-0.4	-8.5
Cc1ccc(S(=O)(=O)N(C)C)cc1NC(=O)CCc1ccccc1	11.1	-4.7	-10.3	-2.5	0.7	3.5
CCC1(c2ccccc2)NC(=O)N(CC(=O)Nc2cccnc2Cl)C1=O (stereo not given)	13.6	-2.1	-10.5	4.1	2.3	23.5
CC1CCCN(CCSc2ccc(Cl)cc2)C1 (stereo not given)	-25.0	4.3	36.9*	-6.8	-0.1	-5.4
Cc1c(C(=O)OCC(=O)N(C)c2ccccc2)oc2ccccc12	-21.9	-8.7	33.2*	-4.8	2.8	5.2
COc1ccc(NC(=O)c2cccc(N3C(=O)C4C5C=CC(C6CC56)C4C3=O)c2)c(OC)c1 (stereo not given)	-3.6	-2.7	1.3	5.1	18.0*	16.4
